# Data from the supplement of paper PMC4709259.
# Where a name gives a salt, the structure may show the parent alone. ± gives the standard deviation.
# Key:
# [1] = test system: Jurkat; assay: mean cell size (FSC-A) relative to DMSO control (fraction of control); higher = larger cells; conditions: 48 h
# Method in brief: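 Jurkat cells at 600 cells/µl were incubated for 1 h and then treated for 48h with the Enzo Screen-Well FDA Approved Drug Library v2.0 at 25µM, with DMSO at 0.9% (v/v) final. Compounds that reduced counts below 20% of controls were retested in 10-fold dilutions down to 25nM. Cell count and mean cell size, taken as forward scatter area, were measured by flow cytometry relative to solvent-only controls. Each plate carried 6-12 controls, and values are means of 3 biological replicates.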
# [2] = test system: Jurkat; assay: cell count relative to DMSO control (fraction of control); higher = more cells (less growth inhibition); conditions: 48 h
SMILES,mean cell size [1],cell count [2]
COC(=O)C1=C(C)NC(C)=C(C(=O)OC(C)C)C1c1cccc2nonc12 (stereo not given) [Isradipine] (concentration: 25 µM),0.924 ± 0.03,1.13 ± 0.13
Oc1c(Cl)cc(Cl)c(Cl)c1Cc1c(O)c(Cl)cc(Cl)c1Cl [Hexachlorophene] (concentration: 2.5 µM),0.904 ± 0.016,0.433 ± 0.035
CC(C)Cc1ccc(C(C)C(=O)O)cc1 (stereo not given) [Ibuprofen] (concentration: 25 µM),0.955 ± 0.011,0.765 ± 0.077
COc1cc(C(C)=O)ccc1OCCCN1CCC(c2noc3cc(F)ccc23)CC1 [Iloperidone] (concentration: 25 µM),0.954 ± 0.031,0.734 ± 0.088
COc1cccc2c1C(=O)c1c(O)c3c(c(O)c1C2=O)C[C@@](O)(C(=O)CO)C[C@@H]3O[C@H]1C[C@H](N)[C@H](O)[C@H](C)O1 [Doxorubicin·HCl] (concentration: 250 nM),1.47 ± 0.048,0.234 ± 0.035
CN1CC2c3ccccc3Oc3ccc(Cl)cc3C2C1 (stereo not given) [Asenapine Maleate] (concentration: 25 µM),0.938 ± 0.019,0.935 ± 0.16
CC#C[C@]1(O)CC[C@H]2[C@@H]3CCC4=CC(=O)CCC4=C3[C@@H](c3ccc(N(C)C)cc3)C[C@@]21C [Mifepristone] (concentration: 25 µM),0.903 ± 0.021,0.424 ± 0.054
Nc1nc(=O)c2c([nH]1)NCC(CNc1ccc(C(=O)N[C@@H](CCC(=O)O)C(=O)O)cc1)N2C=O (stereo not given in full) [Leucovorin Calcium Pentahydrate] (concentration: 25 µM),0.933 ± 0.041,1.05 ± 0.035
C[C@H]1c2cccc(O)c2C(O)=C2C(=O)[C@]3(O)C(O)=C(C(N)=O)C(=O)[C@@H](N(C)C)[C@@H]3[C@@H](O)[C@@H]21 [Doxycycline Monohydrate] (concentration: 25 µM),0.861 ± 0.021,0.266 ± 0.051
CN1CCC[C@H]1c1cccnc1 [Nicotine] (concentration: 25 µM),0.936 ± 0.045,0.561 ± 0.18
